Experimental data as given in PubChem BioAssay (EPA / NIEHS).
Results filed as inconclusive are left out. Active and inactive are the calls of the source. The calls were made as follows: active = hit-call score of the fitted dose curve at least 0.9, where 1 is the maximum; inconclusive = response in the unintended direction; inactive = score below 0.9.

Each molecule was assayed against Retinoic acid receptor alpha (Homo sapiens) (UniProt P10276) (assay: ATG_RARa_TRANS: Attagene TRANS-FACTORIAL HepG2 Assay for human Retinoic Acid Receptor alpha (RARa) (AID 2283005)).
Chain of Retinoic acid receptor alpha (Homo sapiens) (P10276 whole entry, looked up, the tested form may be a part): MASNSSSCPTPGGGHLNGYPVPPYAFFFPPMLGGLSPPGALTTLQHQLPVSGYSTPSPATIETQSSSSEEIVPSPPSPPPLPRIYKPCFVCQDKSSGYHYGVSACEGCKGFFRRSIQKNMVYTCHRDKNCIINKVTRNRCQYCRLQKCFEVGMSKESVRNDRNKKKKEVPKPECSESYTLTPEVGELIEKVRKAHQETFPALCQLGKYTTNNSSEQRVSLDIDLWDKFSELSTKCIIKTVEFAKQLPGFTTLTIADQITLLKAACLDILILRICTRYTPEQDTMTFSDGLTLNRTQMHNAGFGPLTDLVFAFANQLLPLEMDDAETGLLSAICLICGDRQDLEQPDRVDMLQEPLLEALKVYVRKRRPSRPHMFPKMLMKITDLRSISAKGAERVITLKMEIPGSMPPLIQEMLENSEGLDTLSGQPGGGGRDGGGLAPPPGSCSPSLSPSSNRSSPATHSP
In short: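 HepG2 transiently transfected with multiplex GAL4-UAS reporter units including a human RARa–GAL4 chimera; 24 h compound exposure. Reporter mRNA quantified by RT-PCR, 6-FAM labeling and capillary electrophoresis; gain of signal versus DMSO.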

Row | Compound | outcome
1 | Cc1c(C(=O)c2c[nH]n(C)c2=O)ccc(S(C)(=O)=O)c1C1=NOCC1 | inactive
2 | COCC(=O)O | inactive
3 | CC(=O)c1ccc(S(=O)(=O)NC(=O)NC2CCCCC2)cc1 | inactive
4 | Cn1ccnc1 | inactive
5 | CC1(C)[C@@H]2CC[C@@]1(C)C(=O)C2 | inactive
6 | CCOc1ccc(NC(N)=O)cc1 | inactive
7 | CCc1cccc(CC)c1 | inactive

Each molecule was assayed against Peroxisome proliferator-activated receptor gamma (Homo sapiens) (UniProt P37231) (assay: ATG_PPARg_TRANS: Attagene TRANS-FACTORIAL HepG2 Assay for human Peroxisome Proliferator-activated Receptor-gamma (PPARg) (AID 2283007)).
Chain of Peroxisome proliferator-activated receptor gamma (Homo sapiens) (P37231 whole entry, looked up): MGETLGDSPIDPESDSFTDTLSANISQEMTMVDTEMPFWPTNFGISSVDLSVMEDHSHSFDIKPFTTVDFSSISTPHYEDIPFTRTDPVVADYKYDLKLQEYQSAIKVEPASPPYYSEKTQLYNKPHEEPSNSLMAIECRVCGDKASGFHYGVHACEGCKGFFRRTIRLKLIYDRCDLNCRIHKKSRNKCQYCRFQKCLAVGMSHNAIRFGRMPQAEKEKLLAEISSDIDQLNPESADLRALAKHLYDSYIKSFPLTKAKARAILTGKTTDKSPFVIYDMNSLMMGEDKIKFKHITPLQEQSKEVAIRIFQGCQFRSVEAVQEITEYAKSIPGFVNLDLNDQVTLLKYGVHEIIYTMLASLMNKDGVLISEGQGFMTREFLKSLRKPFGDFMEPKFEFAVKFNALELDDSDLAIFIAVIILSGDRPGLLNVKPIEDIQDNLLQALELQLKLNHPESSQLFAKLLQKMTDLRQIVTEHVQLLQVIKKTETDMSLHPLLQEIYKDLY
In short: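 Multiplexed reporter transcription units in HepG2, 24 h dosing, reporter transcripts quantified by fluorescent RT-PCR and capillary electrophoresis. Increase over DMSO scored.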

Row | Compound | AC50 | outcome
8 | CC(=O)/C=C/C1C(C)=CCCC1(C)C (stereo not drawn) | 42.1 µM (active) | –
9 | O=C(Oc1ccccc1)c1ccccc1O | – | inactive
10 | CC1=CCC(C(C)C)C=C1 (stereo not drawn) | – | inactive
11 | CCCCNS(=O)(=O)c1ccccc1 | – | inactive
12 | CC(C)(C)N | – | inactive
13 | COCC(=O)O | – | inactive
14 | CC(=O)c1ccc(S(=O)(=O)NC(=O)NC2CCCCC2)cc1 | – | inactive
15 | CCCc1ccc(O)c(OC)c1 | 57.2 µM (active) | –
16 | CCCC(CC)c1ccccc1 (stereo not drawn) | – | inactive
17 | CCCCCCOc1ccc(N)cc1 | – | inactive
18 | O=C(O[C@@H]1Cc2c(O)cc(O)cc2O[C@@H]1c1cc(O)c(O)c(O)c1)c1cc(O)c(O)c(O)c1 | – | inactive
19 | CCN1CCCC1=O | – | inactive
20 | C=CC(C)(CCC=C(C)C)OC(=O)C=Cc1ccccc1 (stereo not drawn) | 4.97 µM (active) | –
21 | CCCCOCCOC(=O)COc1ccc(Cl)cc1Cl | – | inactive
22 | CCCCCCO | – | inactive
23 | CCCCCCCC(=O)OCC(COC(=O)CCCCCCC)OC(=O)CCCCCCC | – | inactive
24 | O=C(C=Cc1ccccc1)OCCc1ccccc1 | 3.05 µM (active) | –
25 | CCOc1ccc(NC(N)=O)cc1 | – | inactive
26 | CCc1cccc(CC)c1 | – | inactive

The molecules below were run against Nuclear receptor subfamily 1 group I member 2 (Homo sapiens) (UniProt O75469) (assay: ATG_PXR_TRANS: Attagene TRANS-FACTORIAL HepG2 Assay for human Pregnane X Receptor (PXR) (AID 2283008)).
Chain of Nuclear receptor subfamily 1 group I member 2 (Homo sapiens) (O75469 whole entry, looked up, the tested form may be a part): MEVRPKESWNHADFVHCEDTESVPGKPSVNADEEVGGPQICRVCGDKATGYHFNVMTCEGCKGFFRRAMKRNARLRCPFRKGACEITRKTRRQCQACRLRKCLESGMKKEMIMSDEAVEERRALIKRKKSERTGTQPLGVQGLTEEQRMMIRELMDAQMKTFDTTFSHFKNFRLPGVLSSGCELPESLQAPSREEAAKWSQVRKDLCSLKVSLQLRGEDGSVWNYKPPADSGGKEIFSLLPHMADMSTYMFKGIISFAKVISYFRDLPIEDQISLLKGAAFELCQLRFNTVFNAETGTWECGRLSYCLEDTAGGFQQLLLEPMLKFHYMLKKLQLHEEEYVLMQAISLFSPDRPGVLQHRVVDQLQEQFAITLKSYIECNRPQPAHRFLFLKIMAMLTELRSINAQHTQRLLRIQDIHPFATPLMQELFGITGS
In short: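 Measures mRNA induction of a GAL4-UAS-driven reporter in human HepG2 cells transiently expressing PXR fused to Gal4, following 24 h treatment. DMSO served as negative control and baseline.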

Row | Compound | AC50 | outcome
27 | CC(=O)/C=C/C1C(C)=CCCC1(C)C (stereo not drawn) | 2.79 µM (active) | –
28 | O=C(OCc1ccccc1)c1ccc(O)cc1 | 63.2 µM (active) | –
29 | O=C(Oc1ccccc1)c1ccccc1O | – | inactive
30 | CC1=CCC(C(C)C)C=C1 (stereo not drawn) | 7.16 µM (active) | –
31 | CC(C)CCOCc1ccccc1 | – | inactive
32 | Cc1c(C(=O)c2c[nH]n(C)c2=O)ccc(S(C)(=O)=O)c1C1=NOCC1 | – | inactive
33 | CCCCNS(=O)(=O)c1ccccc1 | – | inactive
34 | CC(C)(C)N | – | inactive
35 | CC(=O)c1ccc(S(=O)(=O)NC(=O)NC2CCCCC2)cc1 | – | inactive
36 | C=C1C[C@H]2[C@@H]3C=C(C)C4=CC(=O)CC[C@]4(C)[C@H]3CC[C@]2(C)[C@@]1(OC(C)=O)C(C)=O | – | inactive
37 | CCCc1ccc(O)c(OC)c1 | – | inactive
38 | NNS(=O)(=O)c1ccc(Oc2ccc(S(=O)(=O)NN)cc2)cc1 | – | inactive
39 | CCCC(CC)c1ccccc1 (stereo not drawn) | – | inactive
40 | CC1(C)[C@@H]2CC[C@@]1(C)C(=O)C2 | – | inactive
41 | CCCCCCOc1ccc(N)cc1 | – | inactive
42 | O=C(O[C@@H]1Cc2c(O)cc(O)cc2O[C@@H]1c1cc(O)c(O)c(O)c1)c1cc(O)c(O)c(O)c1 | – | inactive
43 | CCCCOCC(C)O (stereo not drawn) | – | inactive
44 | CCN1CCCC1=O | – | inactive
45 | C=CC(C)(CCC=C(C)C)OC(=O)C=Cc1ccccc1 (stereo not drawn) | 2.75 µM (active) | –
46 | N=C1C=CC(=C(c2ccc(N)cc2)c2ccc(N)cc2)C=C1 | – | inactive
47 | CCCCCCO | – | inactive
48 | CC(C)(c1ccccc1)c1ccc(Nc2ccc(C(C)(C)c3ccccc3)cc2)cc1 | – | inactive
49 | O=C(C=Cc1ccccc1)OCCc1ccccc1 | – | inactive

Each molecule was assayed against human Retinoic Acid Receptor gamma (RARg), RARG (gene 5916) (UniProt P13631) (assay: ATG_RARg_TRANS: Attagene TRANS-FACTORIAL HepG2 Assay for human Retinoic Acid Receptor gamma (RARg) (AID 2283009)).
Chain of human Retinoic Acid Receptor gamma (RARg), RARG (gene 5916) (P13631 whole entry, looked up, the tested form may be a part): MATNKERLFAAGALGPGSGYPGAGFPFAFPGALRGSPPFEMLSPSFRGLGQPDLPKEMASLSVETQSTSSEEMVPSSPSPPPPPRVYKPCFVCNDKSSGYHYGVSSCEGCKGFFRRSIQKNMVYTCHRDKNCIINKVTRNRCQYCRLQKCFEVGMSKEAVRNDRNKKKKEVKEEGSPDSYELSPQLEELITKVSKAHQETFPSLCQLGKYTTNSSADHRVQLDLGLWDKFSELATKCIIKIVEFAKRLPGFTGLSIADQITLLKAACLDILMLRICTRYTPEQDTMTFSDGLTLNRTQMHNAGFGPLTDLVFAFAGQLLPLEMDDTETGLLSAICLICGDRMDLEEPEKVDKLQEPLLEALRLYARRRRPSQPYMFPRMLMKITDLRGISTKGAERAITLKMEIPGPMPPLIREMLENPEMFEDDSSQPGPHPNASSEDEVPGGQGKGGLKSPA
In short: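 HepG2 transiently transfected with GAL4-UAS reporter units and chimeric NR-Gal4 constructs; 24 h compound exposure. Reporter mRNA quantified by RT-PCR, FAM labeling, HpaI digestion and capillary electrophoresis; gain-of-signal versus DMSO.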

Row | Compound | outcome
50 | CC(=O)CC(=O)Nc1ccccc1C | inactive
51 | CCCc1ccc(O)c(OC)c1 | inactive
52 | CCCC(CC)c1ccccc1 (stereo not drawn) | inactive
53 | O=C(O[C@@H]1Cc2c(O)cc(O)cc2O[C@@H]1c1cc(O)c(O)c(O)c1)c1cc(O)c(O)c(O)c1 | inactive
54 | CCCCOCC(C)O (stereo not drawn) | inactive
55 | N=C1C=CC(=C(c2ccc(N)cc2)c2ccc(N)cc2)C=C1 | inactive

These molecules were tested against human RAR-related Orphan Receptor beta (RORb), RORB (gene 6096) (UniProt Q92753) (assay: ATG_RORb_TRANS: Attagene TRANS-FACTORIAL HepG2 Assay for human RAR-related Orphan Receptor beta (RORb) (AID 2283010)).
Chain of human RAR-related Orphan Receptor beta (RORb), RORB (gene 6096) (Q92753 whole entry, looked up, the tested form may be a part): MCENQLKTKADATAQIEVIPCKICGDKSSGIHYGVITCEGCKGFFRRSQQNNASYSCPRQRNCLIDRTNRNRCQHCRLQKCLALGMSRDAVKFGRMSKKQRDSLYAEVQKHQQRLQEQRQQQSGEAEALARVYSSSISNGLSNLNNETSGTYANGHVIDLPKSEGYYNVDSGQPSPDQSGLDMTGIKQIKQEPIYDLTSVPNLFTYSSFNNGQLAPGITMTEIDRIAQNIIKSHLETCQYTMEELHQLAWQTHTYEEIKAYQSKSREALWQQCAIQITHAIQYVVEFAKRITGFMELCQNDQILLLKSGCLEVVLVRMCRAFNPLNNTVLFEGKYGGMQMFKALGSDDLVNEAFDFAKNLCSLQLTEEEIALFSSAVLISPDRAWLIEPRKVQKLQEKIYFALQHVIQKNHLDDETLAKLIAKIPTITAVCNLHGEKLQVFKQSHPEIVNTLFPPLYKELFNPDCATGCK
In short: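 HepG2 cells transiently transfected with GAL4-UAS reporter units expressing chimeric NR-Gal4 protein; reporter mRNA measured 24 h after dosing by RT-PCR, 6-FAM labelling and capillary electrophoresis. Gain-of-signal fitted relative to DMSO baseline.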

Row | Compound | outcome
56 | O=C(O)CCC(=O)O | inactive
57 | Cc1c(C(=O)c2c[nH]n(C)c2=O)ccc(S(C)(=O)=O)c1C1=NOCC1 | inactive
58 | CC(C)(C)N | inactive
59 | CC(=O)c1ccc(S(=O)(=O)NC(=O)NC2CCCCC2)cc1 | inactive
60 | CC(=O)CC(=O)Nc1ccccc1C | inactive
61 | CCCCCC(=O)OCC | inactive
62 | CCCc1ccc(O)c(OC)c1 | inactive
63 | NNS(=O)(=O)c1ccc(Oc2ccc(S(=O)(=O)NN)cc2)cc1 | inactive
64 | Cc1c(Cl)cccc1Cl | inactive
65 | N=C1C=CC(=C(c2ccc(N)cc2)c2ccc(N)cc2)C=C1 | inactive
66 | CCCCOCCOC(=O)COc1ccc(Cl)cc1Cl | inactive
67 | CCCCCCCC(=O)OCC(COC(=O)CCCCCCC)OC(=O)CCCCCCC | inactive
68 | CC(C)(c1ccccc1)c1ccc(Nc2ccc(C(C)(C)c3ccccc3)cc2)cc1 | inactive
69 | O=C(C=Cc1ccccc1)OCCc1ccccc1 | inactive
70 | CCOc1ccc(NC(N)=O)cc1 | inactive

These molecules were tested against human RAR-related Orphan Receptor gamma (RORg), RORC (gene 6097) (UniProt P51449) (assay: ATG_RORg_TRANS: Attagene TRANS-FACTORIAL HepG2 Assay for human RAR-related Orphan Receptor gamma (RORg) (AID 2283011)).
Chain of human RAR-related Orphan Receptor gamma (RORg), RORC (gene 6097) (P51449 whole entry, looked up, the tested form may be a part): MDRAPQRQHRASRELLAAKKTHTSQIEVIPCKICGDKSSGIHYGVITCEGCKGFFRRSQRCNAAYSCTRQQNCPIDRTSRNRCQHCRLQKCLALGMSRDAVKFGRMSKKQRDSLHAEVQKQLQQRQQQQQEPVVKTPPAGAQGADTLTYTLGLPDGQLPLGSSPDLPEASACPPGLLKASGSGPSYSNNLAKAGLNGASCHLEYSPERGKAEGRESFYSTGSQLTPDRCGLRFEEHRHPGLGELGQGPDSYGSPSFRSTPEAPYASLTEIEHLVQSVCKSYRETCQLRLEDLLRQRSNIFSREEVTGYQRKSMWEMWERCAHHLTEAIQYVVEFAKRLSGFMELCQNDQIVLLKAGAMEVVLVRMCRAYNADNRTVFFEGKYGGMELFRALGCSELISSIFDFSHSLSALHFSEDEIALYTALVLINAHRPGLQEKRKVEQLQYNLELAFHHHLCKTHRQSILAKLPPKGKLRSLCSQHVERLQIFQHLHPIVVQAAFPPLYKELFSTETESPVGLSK
In short: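 Activity is scored as increase in GAL4-UAS reporter mRNA over DMSO, detected by fluorescent RT-PCR and capillary electrophoresis in HepG2 cells transiently expressing a RORg-Gal4 chimera, 24 h after dosing.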

Row | Compound | outcome
71 | CC(=O)/C=C/C1C(C)=CCCC1(C)C (stereo not drawn) | inactive
72 | CC(C)CCOCc1ccccc1 | inactive
73 | CCCCNS(=O)(=O)c1ccccc1 | inactive
74 | CC(C)(C)N | inactive
75 | CCCc1ccc(O)c(OC)c1 | inactive
76 | CCCC(CC)c1ccccc1 (stereo not drawn) | inactive
77 | CCCCOCCOC(=O)COc1ccc(Cl)cc1Cl | inactive
78 | O=C(C=Cc1ccccc1)OCCc1ccccc1 | inactive
